Assay results published in PubChem BioAssay (NCI).
The panel holds about 83,000 compounds, 20% with a hit somewhere; the sample as a whole holds those more often.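 How to read the values: 0–100, growth inhibition (40 = 60% inhibited); 0, no net growth; -100 to 0, cell death (-40 = 40% of starting cells died; -100 = all dead).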 Values without a mark were called inactive. Active and inactive are the calls of the source. Rule for the calls: active = growth percent below 10; inactive = the rest.

Columns and labels:
Experiment in all cases: NCI-60 one-dose screen, 48 h (100 = growth as untreated, 0 = no growth, -100 = all killed)
Conditions in all cases: 10 µM unless noted
SR leukemia = test system: SR leukemia
RPMI-8226 leukemia = test system: RPMI-8226 leukemia
OVCAR-8 ovarian = test system: OVCAR-8 ovarian
OVCAR-5 ovarian = test system: OVCAR-5 ovarian
OVCAR-4 ovarian = test system: OVCAR-4 ovarian
SK-OV-3 ovarian = test system: SK-OV-3 ovarian
IGROV1 ovarian = test system: IGROV1 ovarian
OVCAR-3 ovarian = test system: OVCAR-3 ovarian
HS 578T breast = test system: HS 578T breast
NCI/ADR-RES ovarian = test system: NCI/ADR-RES ovarian
T-47D breast = test system: T-47D breast
BT-549 breast = test system: BT-549 breast
MDA-MB-435 melanoma = test system: MDA-MB-435 melanoma
SW-620 colon = test system: SW-620 colon
MCF7 breast = test system: MCF7 breast
HCT-116 colon = test system: HCT-116 colon
HCC-2998 colon = test system: HCC-2998 colon
KM12 colon = test system: KM12 colon

Row | Structure (SMILES) | growth (SR leukemia) | growth (RPMI-8226 leukemia) | growth (OVCAR-8 ovarian) | growth (OVCAR-5 ovarian) | growth (OVCAR-4 ovarian) | growth (SK-OV-3 ovarian) | growth (IGROV1 ovarian) | growth (OVCAR-3 ovarian) | growth (HS 578T breast) | growth (NCI/ADR-RES ovarian) | growth (T-47D breast) | growth (BT-549 breast) | growth (MDA-MB-435 melanoma) | growth (SW-620 colon) | growth (MCF7 breast) | growth (HCT-116 colon) | growth (HCC-2998 colon) | growth (KM12 colon)
1 | Cc1[nH]n(C(=O)c2ccncc2)c(=O)c1N=Nc1ccc(F)c(Cl)c1 | 76.1% | 87.6% | 103% | 114% | 112% | 103% | 95.3% | 98.3% | 89.1% | 95.6% | 99.7% | 103% | 112% | 99.8% | 92.1% | 103% | 110% | 105%
2 | CCNC(=S)NNC(=O)c1cc2ccc1CCc1ccc(cc1)CC2 | 101% | 102% | 102% | 96.2% | 106% | 123% | 103% | 98.6% | 102% | 101% | 95.8% | 102% | 100% | 101% | 93.6% | 92.5% | 103% | 102%
3 | CC(C)(C)CC(C)(C)Nc1c(-c2ccc(C(F)(F)F)cc2)nc2cnccn12 | 59.8% | 62.9% | 89.2% | 102% | 79.4% | 82.7% | 67.4% | 84.8% | 102% | 81.9% | 74.4% | 76% | 98.8% | 102% | 66.5% | -5.73% (active) | 92.1% | 83.8%
4 | CCOC(=O)c1c(O)cc(-c2ccccc2)cc1-c1sc(N(C)Cc2ccccc2)nc1Cl | 93.4% | 95.2% | 97.8% | 89.4% | 102% | 95.7% | 108% | 106% | 88.6% | 102% | 93.5% | 42.7% | 101% | 96.5% | 94% | -85.6% (active) | 103% | 104%
5 | COc1ccc(C(=O)/C=C/c2c(OC)cc(OC)cc2OC)c(OC)c1 | 23.1% | 13% | 25.9% | 31.5% | 79.1% | 10.9% | 40.3% | -33.3% (active) | 54.1% | -21.9% (active) | 19% | 12.3% | -20.2% (active) | 16.6% | 21.4% | 18.2% | 41.7% | 15.6%
6 | CCCCCCCCCCN=C(N)N=C(N)N | 37.8% | 34.8% | 43.5% | 64.1% | 44.9% | 52.3% | 12.1% | 41.9% | 55% | 79.5% | 29.4% | 15.6% | 37.7% | 58.5% | 32.9% | 41.9% | 49.5% | 28.5%
7 | C#Cc1cccc(NC(=O)Nc2ccc(NC(=O)CCl)cc2)c1 | -36.4% [8.25 µM] (active) | -37.1% [8.25 µM] (active) | -14.9% [8.25 µM] (active) | -14.5% [8.25 µM] (active) | -50.8% [8.25 µM] (active) | -86.7% [8.25 µM] (active) | -88% [8.25 µM] (active) | -88% [8.25 µM] (active) | -4.85% [8.25 µM] (active) | -8.33% [8.25 µM] (active) | -40.2% [8.25 µM] (active) | -64.2% [8.25 µM] (active) | 21.7% [8.25 µM] | -61.7% [8.25 µM] (active) | 14.1% [8.25 µM] | -0.386% [8.25 µM] (active) | 82.6% [8.25 µM] | -27.2% [8.25 µM] (active)
8 | CCn1ccnc1C(=O)/C=C/c1ccc(CC(=O)Nc2ccc(F)cc2)cc1 | 14.8% | 2.37% (active) | -2.13% (active) | 44.5% | 35.4% | 86.6% | 32.3% | -4.68% (active) | 52.5% | 4.48% (active) | 24.5% | 4.63% (active) | 20% | 6.04% (active) | 25.2% | 1.33% (active) | 78.8% | -14.3% (active)
